Screens deposited in PubChem by several laboratories.
CYP2C9 act: human CYP2C9 activators, primary screen, biochemical, luminescence | AID 1024, 2008 | 96,000 tested, 1.4% active | Cytochrome P450 2C9 (Homo sapiens), P11712 | activation factor at 5 µM | recombinant CYP2C9, luciferin-H conversion; stronger effect = higher value; factor 1 = untreated enzyme, 0 = blocked;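 active means activation factor of 2 or more for CYP2C9 at a 5 µM dose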
Measles CPE: compounds protecting cells from measles virus cytopathic effect, primary screen, measles RdRp inhibitor project, single point, MLSMR library, absorbance; protection (pct of control), % at 4 µM; AID 841, 2007; 140,000 tested, 1.5% active; Measles virus-infected cells, CPE protection; in the data active means protection mostly above about 24%, no sharp cut-off; inactive means mostly below about 26%
CYP2C19 act: human CYP2C19 activators, primary screen, biochemical, luminescence | Cytochrome P450 2C19 (Homo sapiens), P33261 | recombinant CYP2C19, luciferin-H EGE luminescence; stronger effect = higher value; 0 = fully inhibited enzyme, 1 = untreated enzyme | activation factor at 5 µM | 96,000 tested, under 10 active | AID 1025, 2008;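 active means activation factor of at least 2 at 5 µM in the primary screen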
Target sequence (P33261 whole entry, looked up): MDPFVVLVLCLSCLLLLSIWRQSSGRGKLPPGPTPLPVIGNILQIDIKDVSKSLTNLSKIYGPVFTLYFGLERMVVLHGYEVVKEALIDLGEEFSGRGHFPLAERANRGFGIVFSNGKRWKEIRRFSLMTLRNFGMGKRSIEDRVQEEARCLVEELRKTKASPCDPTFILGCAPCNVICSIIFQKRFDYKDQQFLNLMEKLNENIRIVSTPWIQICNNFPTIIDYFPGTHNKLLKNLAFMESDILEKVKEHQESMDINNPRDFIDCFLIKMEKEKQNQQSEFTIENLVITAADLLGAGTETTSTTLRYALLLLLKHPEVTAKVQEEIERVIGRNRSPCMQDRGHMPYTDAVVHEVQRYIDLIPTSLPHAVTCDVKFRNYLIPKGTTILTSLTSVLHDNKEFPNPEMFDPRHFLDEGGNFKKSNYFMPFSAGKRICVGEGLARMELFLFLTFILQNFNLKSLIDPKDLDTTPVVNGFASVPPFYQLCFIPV
CYP2C9 inh: blockers of cytochrome P450 2C9 activity – biochemical, luminescence, ADME assay, primary screen | CYP2C9 Supersomes, luciferin-H conversion | inhibition, % at 5 µM | 96,000 tested, 20% active;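 active means blocking of liver enzyme CYP2C9 beyond about 50% at 5 µM, limit read from the data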
CYP2C19 inhib: blockers of cytochrome P450 2C19 activity – biochemical, luminescence, ADME assay, primary screen; P33261; CYP2C19 Supersomes, luciferin-H EGE luminescence, 30 min; inhibition, % at 5 µM; 96,000 tested, 21% active;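 active means CYP2C19 inhibition above a set limit at 5 µM in the primary screen, cut at about 50% in these data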
Hits are given with their value; . = inactive; / = no result shown; ! = a repeat was not active. Sampled rows, rich in hits. Any-hit rate of the full collection: about 22%.

SMILES | CYP2C9 act | Measles CPE | CYP2C19 act | CYP2C9 inh | CYP2C19 inhib
COCCn1c(SCC(=O)OC(C)C)nnc1-c1ccccc1 | . | . | . | . | .
CCn1c(SCC(N)=O)nnc1-c1ccco1 | . | . | . | . | .
CCc1c(C)nc(SCCOc2ccc(OC)cc2)[nH]c1=O | . | . | . | 62 | 66
c1ccc2c(c1)oc1c(NCCCN3CCOCC3)ncnc12 | . | . | . | . | .
O=C(NC1CCCCC1)c1ccc(Cn2cc(Br)cn2)o1 | . | . | . | . | 62
N=c1n(CCN2CCOCC2)c2ccccc2n1Cc1ccccc1Br | . | . | . | . | .
CCN(CC)S(=O)(=O)c1ccc(N2CCCC2)c(NS(=O)(=O)c2ccc(F)cc2)c1 | / | . | / | / | /
CCCCNC(=O)CCNS(=O)(=O)c1ccc(C)cc1 | 2.6 | . | . | . | .
Cc1ccc(SCCOCCN2CCc3ccccc3C2)cc1 | / | . | / | / | /
O=C(COc1ccccc1O)Nc1ccccc1Cl | . | . | . | . | .
N#Cc1nc(-c2ccccc2Cl)oc1NCC1CCCO1 (centres undefined) | . | . | . | 64.5 | 64.4
CCOc1ccc(NC(=O)CN2CCN(CC(=O)Nc3cc(OC)cc(OC)c3)CC2)cc1 | . | . | . | 59 | .
CC1(C)Cc2c(C#N)c(N3CCN(C(=O)c4ccccc4)CC3)nc(Cc3ccccc3)c2CO1 | . | . | . | 98 | .
Cc1cccc(N2CCN(c3nc4ccc(Cl)cc4n4cnnc34)CC2)c1C | / | . | / | / | /
c1ccc2[nH]c(-c3ccnc4ccccc34)nc2c1 | . | . | . | 53.7! | .
CN1C(=O)C(O)(CC(=O)c2ccccc2O)c2cc(Br)ccc21 (centres undefined) | . | . | . | 92 | 97
COc1ccc(C(c2nnnn2C(C)(C)C)N2CCN(C)CC2)cc1OC (centres undefined) | . | . | . | . | .
CCC(c1nnnn1C1CCCC1)N1CCN(c2ccccc2F)CC1 (centres undefined) | . | . | . | 56 | .
Cc1ccc(CCNS(=O)(=O)c2ccc(C)cc2)cc1 | . | . | . | 55 | 52
CC(C)C(=O)N(c1ccc2oc(=O)sc2c1)S(=O)(=O)c1cccs1 | . | . | . | 60.7 | 96.9
CCC(C)c1ccc(NC(=O)C2CCN(c3ncccn3)CC2)cc1 (centres undefined) | / | . | / | / | /
COc1cc2c(=O)n(CC3CCCO3)c(=O)n(CC(=O)Nc3cccc(Cl)c3)c2cc1OC (centres undefined) | . | . | . | 85 | 63
O=C(NN1C(=O)C2C3CCC(O3)C2C1=O)c1ccco1 (centres undefined) | / | . | / | / | /
C/C(=C\C(=O)O)C12CC3CC(CC(C3)C1)C2 | . | . | . | . | .
Cc1ccc(Cn2c(=N)n(CC(O)COc3ccccc3)c3ccccc32)cc1 (centres undefined) | . | . | . | . | 53
SMILES | CYP2C9 act | Measles CPE | CYP2C19 act | CYP2C9 inh | CYP2C19 inhib
Cc1ccc(-n2nnnc2SCC(=O)Nc2ncc(Cc3ccccc3Cl)s2)cc1 | / | . | / | / | /
C/C(Cn1nc([N+](=O)[O-])cc1C)=N\NC(=O)COc1ccc(Cl)cc1Cl | / | . | / | / | /
CC(/C=C/c1ccc2c(c1)OCO2)=N/NC(=O)COc1ccc(C)cc1 | / | . | / | / | /
CCOC(=O)C1=C(C)Nc2nnnn2C1c1ccc(OC)c(Br)c1 (centres undefined) | . | . | . | 66.7 | .
Cc1ccc(N(C(=O)CCC(=O)Nc2cc(C)on2)C(C(=O)NC2CCCC2)c2cccs2)cc1 (centres undefined) | . | . | . | 89 | 95
COc1cccc(CN2CCN(c3ncccn3)CC2)c1 | . | . | . | . | 56.3
Cc1nnc(SCC(=O)NCc2ccccc2)[nH]c1=O | . | 55 | . | . | .
N#CC1=C2SCN(c3ccccc3)CN2C(=O)CC1c1ccccc1Cl (centres undefined) | . | . | . | 61 | .
CCOC(=O)c1cccc(NC(=O)CN(c2ccc(OC)cc2)S(=O)(=O)c2c(C)noc2C)c1 | . | . | . | 94 | 77
O=C1C=C(c2ccccc2)OC2(CCCC2)O1 | . | . | . | . | 63
c1cncc(-c2noc(-c3cccc4ccccc34)n2)c1 | . | . | . | . | .
CCOc1ccc(N(CC(=O)Nc2cccc(F)c2)S(=O)(=O)c2c(C)noc2C)cc1 | . | . | . | . | .
